About 1,900 (2.5%) of roughly 76,000 compounds were called active. About 5% were inconclusive and are not listed. Only a selection was taken, and actives are over-represented in it overall. Unmarked numbers belong to inactive results. The call rests on the fitted dose curve; in most records, active means well fitted inhibition curve with a large enough effect; inconclusive means small, poorly fitted or top-dose-only effect; inactive means flat fitted curve, though single readings scatter.
biological target: Luciferin 4-monooxygenase (Photinus pyralis) (UniProt P08659); experiment: Firefly luciferase inhibition profiling of diverse chemical library using quantitative high-throughput screening; further: nearly all actives have a fitted effect of over 65% in size; conditions: purified P. pyralis luciferase, luminescence, biochemical; series mostly up to 115 µM; activity change, negative = inhibition: at the top concentration
Source text: Firefly (Photinus pyralis) luciferase is one of the most commonly used transcriptional reporters for a number of reasons. It is considered one of the more dynamically responsive reporters - that is, responsive to changes in reporter transcription - as it requires no post-translational modifications and is enzymatically active directly after protein synthesis (Wood, 1998). Additionally, the half-life of the luciferase protein is short relative to other reporter-gene products (Wood, 1995). Whereas reporters with long half-lives potentially allow for increased signal due to accumulation of reporter-gene product, once accumulated in the cell, dynamic changes in reporter-gene expression may be difficult to detect(Fan and Wood, 2007; Almond et al., 2004). It has been shown that wild-type P. pyralis luciferase has a half-life of approximately four hours in mammalian cells (Thompson et al., 1991). Firefly luciferase reporter-gene assays are also generally considered one of the most sensitive assay types (Wood, 1995; Wood, 1998). Although light produced in a bioluminescence reaction is of lower intensity than that produced during fluorescence emission, this is offset by little to no background light inherent to luminescent assays. Thus the luciferase reporter can be expressed at much lower levels than fluorescent proteins while still providing robust signal. However, it was initially observed, in 1991, by Thompson et al., that compounds that resemble the substrates of firefly luciferase (FLuc) can act as competitive inhibitors of the enzyme, and that these compounds, upon interaction with luciferase in the cell, can actually stabilize the protein and increase its half-life. Accumulated intracellular FLuc protein can be measured as an increase in luminescence signal, upon addition of detection reagents (which contain high concentrations of FLuc substrates) commonly used in high-throughput screening. In cell-based reporter gene assays that use FLuc as the reporter gene to quantitate the potential influence of a given compound against the target biology, this apparent increase in luminescence can mistakenly be interpreted as identification of a compound that is active against the target of interest. FLuc inhibitory compounds that stabilize the FLuc protein will give an identical read-out, making it difficult to distinguish compounds that are active against the target from those active against FLuc. In summary, the results generated here constitutes a valuable resource for the scientific community and provides insight on identifying compounds with inhibitory activity for the commonly-used reporter, firefly luciferase. References: -Almond, B., Zdanovsky, A., Zdanovskaia, M., Ma, D., Stecha, P., Paguio, A., Garvin, D., and Wood, K. (2004). Introducing the Rapid Response Reporter Vectors. Promega Notes 87, 18-22. -Fan, F., and Wood, K.V. (2007). Bioluminescent assays for high-throughput screening. Assay Drug Dev Technol 5, 127-136. -Thompson, J.F., Hayes, L.S., and Lloyd, D.B. (1991). Modulation of firefly luciferase stability and impact on studies of gene regulation. Gene 103, 171-177. -Wood, K.V. (1998). The chemistry of bioluminescent reporter assays. Promega Notes 65, 14-20. -Wood, K.V. (1995). Marker proteins for gene expression. Curr Opin Biotechnol 6, 50-58.
Reagents: 50mM Tris acetate, pH 7.5; 10mM Mg acetate; 10uM D-luciferin (Sigma #L9504); 10uM ATP; 0.01% Tween-20; 0.05% BSA; 10nM P. pyralis luciferase (Sigma #L9506) Control compounds used were two known firefly luciferase inhibitors (compounds (2) and (5) in Auld et al., 2010), and DMSO. Assay Summary: Three microliters containing firefly luciferase substrates in buffer (final concentrations: 50mM Tris acetate, pH 7.5, 10mM Mg acetate, 0.01% Tween-20, 0.05% BSA, 10uM D-luciferin, and 10uM ATP) are dispensed into each well of a Greiner white, solid-bottom 1536-well format plate using a flying reagent dispenser (FRD). […]
On the % scale 0 is the no-effect control and ±100 the full control effect.

Sequence of Luciferin 4-monooxygenase (Photinus pyralis) (P08659 whole entry, looked up): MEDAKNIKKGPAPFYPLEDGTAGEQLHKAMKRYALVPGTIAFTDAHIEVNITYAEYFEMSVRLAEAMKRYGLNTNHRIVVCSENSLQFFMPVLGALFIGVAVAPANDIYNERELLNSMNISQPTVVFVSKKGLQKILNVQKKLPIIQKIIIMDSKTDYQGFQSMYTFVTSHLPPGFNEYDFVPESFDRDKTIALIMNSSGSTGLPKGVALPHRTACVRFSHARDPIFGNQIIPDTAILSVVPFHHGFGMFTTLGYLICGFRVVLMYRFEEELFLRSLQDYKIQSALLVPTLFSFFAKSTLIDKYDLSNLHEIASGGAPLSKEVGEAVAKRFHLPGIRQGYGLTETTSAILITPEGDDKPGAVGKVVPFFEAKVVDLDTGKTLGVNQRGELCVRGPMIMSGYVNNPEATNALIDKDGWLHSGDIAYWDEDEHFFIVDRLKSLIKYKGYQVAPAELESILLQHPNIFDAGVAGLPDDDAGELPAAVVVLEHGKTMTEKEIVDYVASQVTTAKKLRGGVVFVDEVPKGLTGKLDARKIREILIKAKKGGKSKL

| Structure (SMILES) | activity change, negative = inhibition | Potency |
| --- | --- | --- |
| Cc1ccc(S(=O)(=O)N2CCC(CCC(=O)NCc3ccccc3)CC2)cc1 | 6.85% | – |
| COc1ccc(-c2ccc3ncc(Nc4ccc(C(F)(F)F)cc4)n3n2)cn1 | 4.32% [at 172 µM] | – |
| COC(=O)c1ccccc1NC(=O)Cn1nc2n(c1=O)CCCCC2 | -2.82% | – |
| CCOc1ccc(NC(=O)c2ccc3c(c2)N(C)C2CCCN2C3=O)cc1 (stereo not drawn) | – | 44.7 µM (active) |
| COc1ccccc1N1CCN(C(=O)Cn2c(N3CCc4ccccc4C3)nc(C)cc2=O)CC1 | -0.638% | – |
| O=C(NCc1ccccc1)C1CCN(C(=O)c2ncn3c2COC(c2ccccc2)C3)CC1 (stereo not drawn) | – | 3.16 µM (active) |
| CN(c1ccccc1)c1cc(=O)c2ccnc(Nc3cccc([S+](C)(=O)[O-])c3)c2o1 | -11.7% [at 172 µM] | – |
| COc1ccc(C)cc1NC(=O)Cn1nc2n(c1=O)CCCC2 | -4.41% | – |
| CC(=O)Nc1cccc(-c2nnc3n2CCCC3)c1 | 3.08% | – |
| CCOc1cccc(CNC(=O)c2ccc3c(c2)N(S(C)(=O)=O)CC3)c1 | -22.4% | – |
| Cc1ccc(C(=O)N2CCC(c3nn(-c4ccccc4)c(=O)[nH]3)CC2)cc1 | -1.49% | – |
| CC(C)CN1CCN(C(=O)c2cc3c(s2)CCN(C(=O)c2ccc(Cl)cc2)C3)CC1 | -6.31% | – |
| CCOc1ccc(C(=O)N2CCCN(C(=O)C3CC3)c3ccccc32)cc1 | 6.96% | – |
| Cc1cccc(CN2CCc3nc(C(=O)Nc4ccc(Cl)cc4)oc3CC2)c1 | 0.619% [at 172 µM] | – |
| O=C(c1ccc2c(c1)[nH]c(=O)n2C1CCC(O)CC1)N1CCc2ccccc2C1 (stereo not drawn) | -1.05% | – |
| CN(C)c1ccc(NC(=O)COc2ccc(-c3nnc4n3CCCC4)cc2)cc1 | 1.38% | – |
| COc1ccc(F)cc1CN1CCCC(CO)(CC2CC2)C1 (stereo not drawn) | -8.73% | – |
| O=C(NC1CCCN(c2cc(-c3ccc(Cl)cc3)[nH]n2)C1)c1ccccc1F (stereo not drawn) | -11.6% | – |
| COc1cccc(-c2nc3ccc(-c4ccc5c(c4)OCO5)cc3o2)c1OC | – | 1.12 µM (active) |
| COCCc1noc(CC2CCOC3(CCN(C(=O)C4CCCC4)CC3)C2)n1 (stereo not drawn) | 6% | – |
| COc1ccccc1-c1cc(-c2cn[nH]c2)c2cncn2c1 | -6.95% [at 230 µM] | – |
| c1cc(N2CCOCC2)ccc1-c1cc(-c2cn[nH]c2)c2cncn2c1 | – | 22.4 µM (active) |
| Cc1ocnc1C(=O)N1CCc2nc(N)nc(N3CC[C@H](O)C3)c2CC1 | -2.27% | – |
| N#Cc1ccc(O[C@@H]2COCC[C@H]2NC(=O)CCCn2cccn2)cc1 | 0.744% | – |

| Structure (SMILES) | activity change, negative = inhibition | Potency |
| --- | --- | --- |
| Cc1ccc(-c2cn3c(n2)CO[C@@H](CNS(=O)(=O)c2cccs2)C3)cc1 | -16.3% [at 172 µM] | – |
| COc1cc(Cl)ccc1C(=O)N1CCC[C@H]1c1nc(-c2ccccc2)no1 | 12.2% | – |
| CC(=O)N1CCc2sc(C(=O)NCc3ccc(F)cc3Cl)cc2C1 | -11% | – |
| C=CCC1(OC)CCN(C(=O)c2cnn3cc(CN(CC)CC)cnc23)CC1 | -1.51% | – |
| Cc1cccc(-c2noc([C@@H]3Cc4nc[nH]c4CN3C(=O)Nc3ccccc3)n2)c1 | – | 50.1 µM (active) |
| CCOC(=O)C1CCN(C(=O)c2ccc(-c3ccc(N4CCCCCC4)nc3)cc2)CC1 | -15.5% | – |
| CCNC(=O)N1CCCC1c1noc(CCC(=O)NCC2CC2)n1 (stereo not drawn) | 2.84% | – |
| CCC(C(=O)Nc1ccc2c(c1)CN(Cc1cc(F)cc(F)c1)C(=O)CO2)c1ccccc1 (stereo not drawn) | 1.72% | – |
| CN(Cc1ccccc1F)Cc1ccccc1F | 2.39% [at 230 µM] | – |
| CCOC(=O)c1ccc(NC(=O)N2Cc3[nH]cnc3C[C@H]2c2nc(-c3ccc(Cl)cc3)no2)cc1 | -15.6% | – |
| CC(=O)NC1(C)CN(Cc2ccc(-c3ccc4c(ccn4C)c3)s2)C1 | – | 0.316 µM (active) |
| Fc1ccc(Cc2nc3nccc(-c4ccco4)n3n2)cc1 | -2.42% | – |
| O=C(Cn1nc(-c2ccccc2)n(-c2ccccc2)c1=O)N1C[C@@H]2C[C@H]1CN2 | -5.15% | – |
| Cc1ccccc1CN1CCOc2cc([S+](=O)([O-])N(C)C)ccc2C1 | -3.29% [at 172 µM] | – |
| Cc1ccc(C2Cn3nnc(C(=O)N4CCC(C(=O)NCCc5ccccc5)CC4)c3CO2)cc1 (stereo not drawn) | – | 12.6 µM (active) |
| COc1ccc(CCNC(=O)c2noc(-c3ccc(C)cc3)n2)cc1OC | -16.8% | – |
| COc1cccc(-c2nc(N3CCOCC3)cc3c2CN(CC2CC2)C3=O)c1 | 0.339% [at 172 µM] | – |
| CCC(C)(C)NC(=O)c1cccc2c1CCN2C(=O)Nc1ccc(C)cc1 | – | 1.78 µM (active) |
| COCCn1c(=O)n([C@H]2CCCN(C(=O)c3cc4ccccc4[nH]3)C2)c2ncccc21 | 8.11% | – |
| O=C(Nc1ccc([C@@H](O)[C@H]2COCC(=O)N2Cc2ccccc2F)cc1)C1CCCCC1 | 6.26% | – |
| CC(C)NC(=O)N1CCN2C(=O)N(Cc3ccc(F)cc3)C[C@H]2C1 | -4.21% [at 172 µM] | – |
| COc1cc(=O)n2c(c1C(=O)Nc1cc(C)ccc1C)CCCC2 | -5.74% | – |
| C[C@H]1CN(C(=O)Nc2ccc(F)cc2)C[C@@H]1c1nc(-c2ccccc2)no1 | -3.1% | – |
| Cc1ccc(C(=O)Nc2ccc3c(N4CCCCC4)ncnc3c2)s1 | – | 22.4 µM (active) |
